Here are results for 35 molecules from PubChem BioAssay (EPA / NIEHS).

Inconclusive results are not listed. Calls of active or inactive are those of the source. Rule for the calls: active = hit-call score of the fitted dose curve at least 0.9, where 1 is the maximum; inconclusive = response in the unintended direction; inactive = score below 0.9.

Hepatocyte nuclear factor 4-alpha (Homo sapiens), sequence (P41235 whole entry, looked up, the tested form may be a part): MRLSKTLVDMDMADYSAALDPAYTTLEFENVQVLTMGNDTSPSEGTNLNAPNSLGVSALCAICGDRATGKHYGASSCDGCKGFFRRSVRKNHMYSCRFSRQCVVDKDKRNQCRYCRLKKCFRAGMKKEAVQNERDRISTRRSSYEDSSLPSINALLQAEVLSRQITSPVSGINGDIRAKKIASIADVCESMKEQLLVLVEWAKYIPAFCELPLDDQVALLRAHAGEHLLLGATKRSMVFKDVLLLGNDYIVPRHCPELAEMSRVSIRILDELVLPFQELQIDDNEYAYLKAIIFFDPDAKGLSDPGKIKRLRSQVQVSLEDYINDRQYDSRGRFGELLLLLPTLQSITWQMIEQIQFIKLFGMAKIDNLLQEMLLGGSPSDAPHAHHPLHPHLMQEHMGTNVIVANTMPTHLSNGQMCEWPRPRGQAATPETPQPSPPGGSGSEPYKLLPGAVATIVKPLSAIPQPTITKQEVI

The first experiment concerns the target Hepatocyte nuclear factor 4-alpha (Homo sapiens) (UniProt P41235). The experiment is described as follows: ATG_HNF4a_TRANS: Attagene TRANS-FACTORIAL HepG2 Assay for human Hepatocyte Nuclear Factor 4 alpha (HNF4a) (AID 2282982). The conditions noted are these: HepG2 HNF4a transactivation reporter, mRNA readout. Put shortly: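 In this trans-factorial format, a chimeric HNF4a-GAL4 fusion drives a GAL4-UAS reporter in transfected HepG2 liver cells. After 24 h treatment, reporter mRNA induction is measured by RT-PCR with capillary electrophoresis, relative to DMSO.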
Take `CC1CNCC(C)O1` (centres undefined): the outcome was inactive.

Regarding `CCOC(=O)CN[C@@H](C(=O)N1CC[C@H]1C(=O)NCc1ccc(/C(N)=N/O)cc1)C1CCCCC1`, the call was inactive.

For `CCCCCCc1ccc(N)cc1`, the molecule was called inactive.

For the molecule `O=C1c2ccc(O)c(O)c2C(=O)c2c(O)ccc(O)c21`, the call was inactive.

As for `Nc1ccn([C@@H]2O[C@H](CO)[C@@H](O)C2O)c(=O)n1` (some centres undefined), the molecule was classed as inactive.

Turning to `CN(C)c1ccc(C(=C2C=CC(=[N+](C)C)C=C2)c2ccccc2)cc1`, the molecule was called inactive.

For `O=P(O)(O)CCC(F)(F)C(F)(F)C(F)(F)C(F)(F)C(F)(F)C(F)(F)C(F)(F)C(F)(F)F`, the molecule was called inactive.

As for `CC(C)(C)C1CCCCC1O` (centres undefined), the molecule was classed as inactive.

`O=C(F)C(F)(F)C(F)(F)C(F)(F)C(F)F`: the result was inactive.

As for `NNC(=O)CCCCC(=O)NN`, the molecule was called inactive.

For `COCN(COC)c1nc(N(COC)COC)nc(N(COC)COC)n1`, the molecule was called inactive.

For the molecule `FC(F)(F)N1C(F)(F)C(F)(F)OC(F)(F)C1(F)F`, the molecule was classed as inactive.

With `COc1cc(OC)nc(NC(=O)NS(=O)(=O)Nc2ccccc2C(=O)N(C)C)n1`, the molecule was called inactive.

Take `C=CC(F)(F)C(F)(F)C(F)(F)C(F)(F)F`: the call was inactive.

Take `O=C(Nc1ccc(Cl)c(Cl)c1)c1cc(Cl)cc(Cl)c1O`: the result was inactive.

For `C[N+](C)(CCCNS(=O)(=O)CCC(F)(F)C(F)(F)C(F)(F)C(F)(F)C(F)(F)C(F)(F)F)CC(=O)[O-]`, the outcome was inactive.

System in another experiment: not listed separately
Nature of the experiment: ATG_M_06_TRANS: Attagene TRANS-FACTORIAL HepG2 Assay for M06 Transcription Factor (Internal Marker) (AID 2282983).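 Note: reporter transcript level by RT-PCR then capillary electrophoresis fluorescence.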 Conditions: HepG2 Attagene TRANS M06 internal marker reporter. Put shortly:
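In this multiplexed HepG2 system, compounds are incubated 24 h with cells carrying GAL4-UAS reporter units. Reporter RNA is amplified and resolved by capillary electrophoresis, and induction is scored against DMSO.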
For the molecule `CC1CNCC(C)O1` (centres undefined), the molecule was called inactive.

`CCOC(=O)CN[C@@H](C(=O)N1CC[C@H]1C(=O)NCc1ccc(/C(N)=N/O)cc1)C1CCCCC1`: the molecule was classed as inactive.

Turning to `CCCCCCc1ccc(N)cc1`, the molecule was called inactive.

Turning to `O=C1c2ccc(O)c(O)c2C(=O)c2c(O)ccc(O)c21`, the result was inactive.

Regarding `CC1=NN(c2ccccc2)C(=O)C1`, the result was inactive.

As for `FC(F)(F)C(F)(F)C(F)(F)C(F)(F)I`, the molecule was called inactive.

Turning to `Cc1[nH]nc2c1N=C(c1ccccc1Cl)c1cc([N+](=O)[O-])ccc1N2`, the outcome was inactive.

`CN(C)c1ccc(C(=C2C=CC(=[N+](C)C)C=C2)c2ccccc2)cc1`: the result was inactive.

Consider `CCCCCCCCCCCCCCCCCC[N+](C)(C)Cc1ccccc1`, for which the molecule was classed as inactive.

As to `CCCCN(C)C`, the molecule was called inactive.

Turning to `CCC(=O)C=Cc1ccc(OC)cc1`, the molecule was classed as inactive.

In the case of `O=P(O)(O)CCC(F)(F)C(F)(F)C(F)(F)C(F)(F)C(F)(F)C(F)(F)C(F)(F)C(F)(F)F`, the call was inactive.

On to `CC(C)CCOCCC(C)C`, for which the result was inactive.

For `CC(C)(C)C1CCCCC1O` (centres undefined), the call was inactive.

With `O=S(=O)(O)c1ccccc1`, the result was inactive.

`O=C(O)CN(CCCN(CC(=O)O)CC(=O)O)CC(=O)O`: the result was inactive.

Take `Brc1cc(Br)c(Oc2c(Br)cc(Br)c(Br)c2Br)cc1Br`: the molecule was classed as inactive.

`Brc1ccc(Oc2ccc(Br)cc2Br)cc1`: the molecule was classed as inactive.

As to `CCc1cccc(CC)c1NC(=O)C(=O)O`, the call was inactive.

As to `CC(C)(C)c1ccc(O)c(O)c1`, the result was inactive.

For `O=C(F)C(F)(F)C(F)(F)C(F)(F)C(F)F`, the molecule was called inactive.

With `COCN(COC)c1nc(N(COC)COC)nc(N(COC)COC)n1`, the outcome was inactive.

As to `FC(F)(F)N1C(F)(F)C(F)(F)OC(F)(F)C1(F)F`, the result was inactive.

Take `Cc1cc(C(C)(C)C)c(O)c(C(C)(C)C)c1`: the result was inactive.

With `Cc1cc(Cc2cc(C)cc(C(C)(C)C)c2O)c(O)c(C(C)(C)C)c1`, the molecule was classed as inactive.

On to `Cc1ccc2ccc3ccc(C)cc3c2c1`, for which the call was inactive.

Regarding `COc1cc(OC)nc(NC(=O)NS(=O)(=O)Nc2ccccc2C(=O)N(C)C)n1`, the outcome was inactive.

Regarding `O=C(CC(=O)C(F)(F)C(F)(F)C(F)(F)F)c1cccs1`, the call was inactive.

With `C=CC(F)(F)C(F)(F)C(F)(F)C(F)(F)F`, the molecule was classed as inactive.

`Oc1c(Cl)cc(Cl)cc1Sc1cc(Cl)cc(Cl)c1O`: the result was inactive.

For the molecule `O=C(Nc1ccc(Cl)c(Cl)c1)c1cc(Cl)cc(Cl)c1O`, the result was inactive.

Regarding `OCC1CCC(CO)CC1` (centres undefined), the result was inactive.

In the case of `C[N+](C)(CCCNS(=O)(=O)CCC(F)(F)C(F)(F)C(F)(F)C(F)(F)C(F)(F)C(F)(F)F)CC(=O)[O-]`, the molecule was called inactive.
